According to the supplement of paper PMC10849652:
Targets with a hit are over-represented here; the source holds about 8,800 in all. About 0.5% of all pairs of compound and target were hits. Unmarked numbers belong to inactive results.

How the values were obtained:
Assay in all cases: log2 fold change, soluble protein after heating vs DMSO (PISA); higher = thermal stabilisation; K562 lysate, 10 uM; active = over 0.2 and 3.5 SD of the protein, either way, in both replicates (recomputed)
[1] = compound: C1=CC=C(C=C1)[C@H](COC2=CC3=C(C=C2)NC(=O)N3)NC(=O)C4=CC=CN(C4=O)CC5=CC(=C(C=C5)F)F
Summary of the method: (§1)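 Quantification was by TMTpro 16plex LC-MS/MS with equalised channel sums, applied to the supernatant after 21,000xg for 90 min. Samples were crude K562 extract at 1 mg/mL protein in PBS pH 7.4 with 1 mM MgCl2, treated with 10 μM compound for 30 min, heated for 3 min across 48°C-58°C, pooled and brought to 0.5% NP-40 at 4°C. Values are log-two fold changes in thermal stability relative to solvent controls, from duplicates.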

[2] = compound: CC1=C(SC2=C1C(=N[C@H](C3=NN=C(N32)C)CC(=O)N)C4=CC=C(C=C4)Cl)C
Summary of the method: as §1

[3] = compound: CC1=C2C(=CC=C1)N=C(N(C2=O)C3=CC=CC=C3C)CN4C=NC5=C(N=CN=C54)N
Summary of the method: as §1

[4] = compound: Cc1sc2c(c1C)C(c1ccc(Cl)cc1)=N[C@@H](CC(=O)OC(C)(C)C)c1nnc(C)n1-2
Summary of the method: as §1

[5] = compound: c1ccc([C@@H]2C[C@H]2NC2CCNCC2)cc1
Summary of the method: as §1

Sequence of UniProt Q969S8 (Q969S8 whole entry, looked up): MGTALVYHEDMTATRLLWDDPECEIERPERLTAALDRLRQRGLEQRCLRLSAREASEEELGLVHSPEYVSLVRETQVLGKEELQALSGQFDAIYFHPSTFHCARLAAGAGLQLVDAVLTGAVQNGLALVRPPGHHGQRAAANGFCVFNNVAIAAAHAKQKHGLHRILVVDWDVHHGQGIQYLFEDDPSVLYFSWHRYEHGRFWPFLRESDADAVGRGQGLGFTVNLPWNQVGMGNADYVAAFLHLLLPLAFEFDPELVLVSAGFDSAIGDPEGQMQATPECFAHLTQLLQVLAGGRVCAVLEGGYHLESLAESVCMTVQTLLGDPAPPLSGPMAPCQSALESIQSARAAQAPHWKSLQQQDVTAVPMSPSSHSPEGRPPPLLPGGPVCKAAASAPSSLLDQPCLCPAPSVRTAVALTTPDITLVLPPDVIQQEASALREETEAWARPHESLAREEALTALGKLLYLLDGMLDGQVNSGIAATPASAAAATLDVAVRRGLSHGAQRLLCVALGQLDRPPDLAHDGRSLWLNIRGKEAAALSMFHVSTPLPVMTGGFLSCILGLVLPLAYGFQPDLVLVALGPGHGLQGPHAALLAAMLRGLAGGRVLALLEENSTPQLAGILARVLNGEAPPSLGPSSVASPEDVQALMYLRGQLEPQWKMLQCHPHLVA
Sequence of UniProt Q14527 (Q14527 whole entry, looked up): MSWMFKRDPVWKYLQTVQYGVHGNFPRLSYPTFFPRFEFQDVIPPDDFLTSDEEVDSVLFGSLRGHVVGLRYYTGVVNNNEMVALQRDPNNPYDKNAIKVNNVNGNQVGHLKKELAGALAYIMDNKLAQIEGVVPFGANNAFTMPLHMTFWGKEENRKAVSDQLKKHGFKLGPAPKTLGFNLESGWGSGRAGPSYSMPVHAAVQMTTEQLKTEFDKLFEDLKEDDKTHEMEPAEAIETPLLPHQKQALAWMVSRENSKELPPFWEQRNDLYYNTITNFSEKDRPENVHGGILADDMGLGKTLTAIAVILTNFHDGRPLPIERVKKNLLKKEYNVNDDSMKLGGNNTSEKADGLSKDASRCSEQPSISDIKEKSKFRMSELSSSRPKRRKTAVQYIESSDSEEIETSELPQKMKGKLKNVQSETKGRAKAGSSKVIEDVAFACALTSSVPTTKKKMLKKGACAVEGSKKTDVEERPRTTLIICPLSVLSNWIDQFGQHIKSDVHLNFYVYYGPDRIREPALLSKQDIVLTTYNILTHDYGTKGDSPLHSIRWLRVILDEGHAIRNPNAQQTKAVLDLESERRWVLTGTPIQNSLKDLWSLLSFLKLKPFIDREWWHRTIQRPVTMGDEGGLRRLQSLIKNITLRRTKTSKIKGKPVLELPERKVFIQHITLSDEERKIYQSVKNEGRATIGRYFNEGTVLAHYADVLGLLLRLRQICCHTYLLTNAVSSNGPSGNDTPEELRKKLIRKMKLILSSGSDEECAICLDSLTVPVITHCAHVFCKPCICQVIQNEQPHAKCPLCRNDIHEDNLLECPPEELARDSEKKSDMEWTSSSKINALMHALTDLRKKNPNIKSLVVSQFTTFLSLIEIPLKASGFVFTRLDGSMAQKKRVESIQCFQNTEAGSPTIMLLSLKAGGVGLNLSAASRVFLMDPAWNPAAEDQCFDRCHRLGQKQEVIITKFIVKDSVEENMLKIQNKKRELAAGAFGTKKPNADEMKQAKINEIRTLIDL
Sequence of UniProt Q8WVV9 (Q8WVV9 whole entry, looked up): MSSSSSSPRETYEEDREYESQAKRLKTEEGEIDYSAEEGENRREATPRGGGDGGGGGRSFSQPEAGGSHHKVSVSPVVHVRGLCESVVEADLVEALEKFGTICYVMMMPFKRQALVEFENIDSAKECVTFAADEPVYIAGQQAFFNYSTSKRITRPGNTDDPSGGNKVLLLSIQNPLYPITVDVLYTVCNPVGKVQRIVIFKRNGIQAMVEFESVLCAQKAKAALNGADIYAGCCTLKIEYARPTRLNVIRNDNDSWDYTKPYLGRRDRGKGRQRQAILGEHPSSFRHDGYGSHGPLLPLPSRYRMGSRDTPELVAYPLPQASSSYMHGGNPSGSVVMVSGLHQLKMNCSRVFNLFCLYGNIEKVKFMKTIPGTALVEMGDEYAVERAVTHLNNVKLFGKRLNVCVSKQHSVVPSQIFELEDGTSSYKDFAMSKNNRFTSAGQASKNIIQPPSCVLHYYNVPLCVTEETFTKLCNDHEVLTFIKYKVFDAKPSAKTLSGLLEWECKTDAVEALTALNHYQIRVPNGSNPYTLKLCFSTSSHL
Sequence of UniProt Q92759 (Q92759 whole entry, looked up): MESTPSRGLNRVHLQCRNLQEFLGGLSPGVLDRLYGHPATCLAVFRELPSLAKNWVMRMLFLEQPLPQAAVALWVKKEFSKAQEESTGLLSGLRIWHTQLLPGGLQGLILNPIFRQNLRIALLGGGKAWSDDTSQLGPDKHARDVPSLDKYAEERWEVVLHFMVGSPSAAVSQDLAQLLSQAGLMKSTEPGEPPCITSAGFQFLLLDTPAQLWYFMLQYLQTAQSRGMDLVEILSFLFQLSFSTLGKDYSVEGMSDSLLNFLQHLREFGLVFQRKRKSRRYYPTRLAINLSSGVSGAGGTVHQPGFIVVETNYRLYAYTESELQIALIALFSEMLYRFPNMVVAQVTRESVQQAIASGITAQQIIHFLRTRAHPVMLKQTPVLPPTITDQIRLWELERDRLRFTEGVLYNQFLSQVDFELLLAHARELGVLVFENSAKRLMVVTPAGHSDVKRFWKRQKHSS
Sequence of UniProt Q9UGL1 (Q9UGL1 whole entry, looked up): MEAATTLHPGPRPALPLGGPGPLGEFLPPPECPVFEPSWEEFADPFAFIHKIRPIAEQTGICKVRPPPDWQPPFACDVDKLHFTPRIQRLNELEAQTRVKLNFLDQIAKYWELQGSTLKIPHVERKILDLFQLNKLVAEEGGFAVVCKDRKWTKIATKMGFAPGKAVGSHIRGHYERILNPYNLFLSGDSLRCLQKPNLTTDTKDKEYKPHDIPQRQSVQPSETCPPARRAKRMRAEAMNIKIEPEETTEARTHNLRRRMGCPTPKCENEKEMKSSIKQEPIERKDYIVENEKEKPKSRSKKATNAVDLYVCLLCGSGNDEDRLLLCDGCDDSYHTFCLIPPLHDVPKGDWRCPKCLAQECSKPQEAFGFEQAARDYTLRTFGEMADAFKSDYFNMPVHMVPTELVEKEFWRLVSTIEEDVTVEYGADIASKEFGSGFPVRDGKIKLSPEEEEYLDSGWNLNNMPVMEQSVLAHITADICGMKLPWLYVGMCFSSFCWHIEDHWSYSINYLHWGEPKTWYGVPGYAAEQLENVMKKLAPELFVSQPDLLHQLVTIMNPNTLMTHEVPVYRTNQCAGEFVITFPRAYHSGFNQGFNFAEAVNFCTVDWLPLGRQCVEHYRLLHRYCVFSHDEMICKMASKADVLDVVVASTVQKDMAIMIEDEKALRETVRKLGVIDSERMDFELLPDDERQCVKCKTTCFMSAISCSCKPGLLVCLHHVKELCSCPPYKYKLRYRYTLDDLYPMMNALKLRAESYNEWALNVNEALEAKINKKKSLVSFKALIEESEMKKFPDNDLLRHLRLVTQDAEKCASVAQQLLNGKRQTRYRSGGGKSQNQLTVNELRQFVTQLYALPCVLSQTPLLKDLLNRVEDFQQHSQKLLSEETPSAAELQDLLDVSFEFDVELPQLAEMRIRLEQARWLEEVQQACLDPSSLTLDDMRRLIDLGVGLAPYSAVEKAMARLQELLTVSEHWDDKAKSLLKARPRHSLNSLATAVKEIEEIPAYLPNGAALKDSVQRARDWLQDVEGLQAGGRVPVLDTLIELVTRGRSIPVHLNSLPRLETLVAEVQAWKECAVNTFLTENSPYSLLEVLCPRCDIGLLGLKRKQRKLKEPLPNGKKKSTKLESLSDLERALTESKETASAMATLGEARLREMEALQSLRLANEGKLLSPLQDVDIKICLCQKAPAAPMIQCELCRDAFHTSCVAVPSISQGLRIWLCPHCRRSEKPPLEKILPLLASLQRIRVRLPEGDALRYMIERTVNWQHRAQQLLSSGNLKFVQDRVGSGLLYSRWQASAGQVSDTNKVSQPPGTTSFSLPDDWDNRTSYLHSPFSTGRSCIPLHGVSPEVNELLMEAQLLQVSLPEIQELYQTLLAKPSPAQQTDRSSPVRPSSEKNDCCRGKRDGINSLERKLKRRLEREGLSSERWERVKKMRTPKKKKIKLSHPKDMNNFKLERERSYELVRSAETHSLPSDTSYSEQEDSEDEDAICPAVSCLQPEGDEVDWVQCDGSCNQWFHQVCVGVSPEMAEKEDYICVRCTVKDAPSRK
Sequence of UniProt P43250 (P43250 whole entry, looked up): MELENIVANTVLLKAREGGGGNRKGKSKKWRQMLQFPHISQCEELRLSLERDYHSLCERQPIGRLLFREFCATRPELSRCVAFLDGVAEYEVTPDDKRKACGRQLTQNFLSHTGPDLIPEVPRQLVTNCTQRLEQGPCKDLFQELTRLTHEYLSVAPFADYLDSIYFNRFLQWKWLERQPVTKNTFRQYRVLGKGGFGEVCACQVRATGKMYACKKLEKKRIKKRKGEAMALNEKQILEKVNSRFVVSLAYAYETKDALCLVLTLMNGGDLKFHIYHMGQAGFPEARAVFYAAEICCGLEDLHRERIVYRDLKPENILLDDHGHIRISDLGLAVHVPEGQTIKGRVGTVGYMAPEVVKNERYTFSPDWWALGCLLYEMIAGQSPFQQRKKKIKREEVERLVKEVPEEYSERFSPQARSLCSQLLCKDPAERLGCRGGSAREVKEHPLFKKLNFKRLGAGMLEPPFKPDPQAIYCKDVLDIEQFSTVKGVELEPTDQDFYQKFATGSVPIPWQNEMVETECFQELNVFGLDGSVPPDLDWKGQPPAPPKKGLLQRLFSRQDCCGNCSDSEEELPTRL
Sequence of UniProt Q9NVX0 (Q9NVX0 whole entry, looked up): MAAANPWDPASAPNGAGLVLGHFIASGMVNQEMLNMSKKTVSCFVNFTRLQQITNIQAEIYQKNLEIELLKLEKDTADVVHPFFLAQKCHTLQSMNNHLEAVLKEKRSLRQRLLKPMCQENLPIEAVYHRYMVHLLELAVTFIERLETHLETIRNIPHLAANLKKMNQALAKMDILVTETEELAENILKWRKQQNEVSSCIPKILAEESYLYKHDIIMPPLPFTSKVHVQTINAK

Row | Target | log2 fold change [1] | log2 fold change [2] | log2 fold change [3] | log2 fold change [4] | log2 fold change [5]
1 | GOLPH3L (UniProt Q9H4A5) | -0.046 | 0.005 | 0.022 | -0.009 | 0.021
2 | HLTF (UniProt Q14527) | -0.053 | -0.006 | -0.065 | 0.028 | 0.011
3 | HMGB1 (UniProt P09429) | 0.053 | -0.048 | 0.032 | 0.056 | 0.115
4 | HAUS2 (UniProt Q9NVX0) | -0.186 | 0.148 | 0.077 | 0.016 | 0.176
5 | IFNGR1 (UniProt P15260) | 0.094 | 0.083 | 0.142 | -0.299 | -0.479
6 | HSPA14 (UniProt Q0VDF9) | 0 | 0.011 | -0.004 | 0.025 | 0.017
7 | H4C1 (UniProt P62805) | -0.063 | 0.037 | -0.031 | 0.664 (active) | 0.125
8 | HDGFL2 isoform 2 (UniProt Q7Z4V5) | 0.051 | -0.014 | 0.01 | -0.076 | -0.212
9 | INPP4A (UniProt Q96PE3) | -0.079 | 0.112 | 0.027 | 0.036 | 0.017
10 | HNRNPM (UniProt P52272) | -0.099 | 0.034 | 0.041 | -0.025 | 0.014
11 | HK1 isoform 2 (UniProt P19367) | -0.017 | 0.017 | -0.002 | 0.016 | 0.016
12 | HDAC10 (UniProt Q969S8) | -0.076 | 0.115 | 0.21 | 0.197 | -0.055
13 | KDM5B isoform 2 (UniProt Q9UGL1) | -0.07 | 0.117 | 0.018 | 0.07 | -0.229
14 | GTF2H4 (UniProt Q92759) | -0.08 | 0.044 | 0.039 | 0.015 | 0.02
15 | GRK2 (UniProt P25098) | -0.05 | 0.009 | 0.03 | 0.007 | -0.008
16 | GRK6 isoform 2 (UniProt P43250) | 0.086 | -0.034 | -0.135 | 0.084 | -0.018
17 | IMPDH1 isoform 6 (UniProt P20839) | -0.008 | 0.025 | -0.009 | 0.053 | -0.051
18 | HNRNPLL (UniProt Q8WVV9) | 0.018 | 0.028 | 0.007 | 0.022 | 0.036
19 | KDM5C (UniProt P41229) | -0.01 | 0 | 0.008 | -0.01 | 0.032
20 | GNB1 (UniProt P62873) | 0.042 | -0.051 | -0.038 | 0.069 | -0.329
21 | HARS (UniProt P12081) | 0.025 | 0.006 | 0.001 | 0.008 | 0.002
22 | GON4L (UniProt Q3T8J9) | 0.027 | 0 | 0.008 | 0.003 | 0.466 (active)
23 | HEATR6 (UniProt Q6AI08) | -0.039 | -0.086 | 0.05 | 0.008 | 0.014
24 | HAUS6 (UniProt Q7Z4H7) | 0 | -0.012 | 0.021 | 0.005 | 0.041
